# Source: PubChem BioAssay (several laboratories)
# In the library only some 2.6% were active in any assay of this set; here they are far more common.
# KKLEB tox: CF airway cell cytotoxicity counter-screen. KKLEB CF airway cells viability, ATPlite luminescence, overnight; stronger effect = lower value; cells stimulated with P. aeruginosa culture filtrate. activity change (cytotoxicity), % at 5 µM. 360,000 tested, 0.36% active. AID 602141;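 active means corrected activity change at or below -50% at 5 µM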
# LGR2 antag: blocks bursicon-induced cAMP signaling via Drosophila LGR2; HEK293 LGR2, CRE-luciferase, bursicon-stimulated, 4 h; inhibition, % at 9.99 µM; 380,000 tested, 0.35% active; AID 720647;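 active means drop in luminescence signal, shown as inhibition above about 50% in the replicate tests, limit read from the data, passing the limit was not always enough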;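 further: agonist challenge used bursicon conditioned medium at about half maximal strength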
# TROY signal inh: TROY signaling inhibition; Q293 LMP1-TROYcd NF-kB luciferase reporter, 4 h; inhibition, % at 10 µM; 360,000 tested, 0.98% active; AID 1347056;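 active means compounds whose plate-normalised and pattern-corrected inhibition of the luciferase reporter signal at the single screening dose is 50% or more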
# EWS-Fli block: inhibitors of EWS/Fli oncoprotein transcriptional activity | inhibition, % at 12.6 µM | 350,000 tested, 0.67% active | A673 NR0B1-luciferase reporter, viability-normalised;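 active means mean inhibition of at least 50% after viability correction, with every replicate also passing that limit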;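 further: firefly luciferase signal divided by Alamar Blue viability fluorescence both relative to DMSO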
# CF NFkB block: cystic fibrosis NF-kB activation inhibition; KKLEB NF-kB-GFP reporter, PAF-induced, GFP fluorescence overnight; inhibition, % at 5 µM; 360,000 tested, 0.86% active;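 active means at least 50% inhibition at 5 µM, scaled per plate between neutral and stimulator controls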;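 further: PAF is a Pseudomonas aeruginosa culture filtrate used as stimulus; plate controls were PAF-stimulated DMSO wells for no effect and unstimulated DMSO wells for full effect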
# TWEAK-Fn14 inh: blocks TWEAK-Fn14 interaction in a reporter cell assay. AID 1159606. inhibition, % at 10 µM. TWEAK-stimulated Fn14 reporter cells, luciferase luminescence, 8 h. 360,000 tested, 2% active; in the data active means inhibition above about 50%
# Active calls of the source: *; . = no result given; ! = repeats disagree.
SMILES,KKLEB tox,LGR2 antag,TROY signal inh,EWS-Fli block,CF NFkB block,TWEAK-Fn14 inh
C=CCc1cc(C(=O)N2CCCCC2)ccc1O,-6,.,19,.,51*,14
CC(=O)Nc1ccccc1-c1ccccc1[N+](=O)[O-],6,-3,9,5,7,0
Oc1cccc(NC(=S)Nc2ccc(SC(F)F)cc2)c1,15,-35,-16,-9,7,-1
CC1(S(=O)(=O)O)CC(=O)c2ccccc2C1=O (stereo not given),28,26,45,-4,69*,18
C#CCN(C[C@@H]1[C@@H](OC(=O)NCc2ccco2)[C@@H](OC(=O)NCc2ccco2)Cn2c(=O)n(CCCCCC)c(=O)n21)S(=O)(=O)c1ccc(C)cc1,7,11,-5,0,28,-21
O=C(C1CCCCC1)N1CCN=C1SCc1cccnc1,12,13,15,1,11,5
Cc1ccc(-c2ccc(/C=C3\C(=O)ON=C3c3ccccc3)o2)c([N+](=O)[O-])c1,1,.,-14,.,52*,27
CCOc1ccc(NC(=O)c2ccc3c(=O)n(-c4ccc(OC)cc4OC)c(=S)[nH]c3c2)cc1,-16,6,1,5,-1,-7
O=C(Nc1nc2ccc(F)cc2s1)c1ccccn1,.,90*,.,84*,.,.
Cc1csc2c(N3CCN(C(=O)NC(C)(C)C)CC3)ncnc12,8,-13,-1,-10,-14,-2
O=C(/C=C/c1ccc(F)cc1)c1ccccc1Br,-37,7,1,.,57*,63*
O=C(CSc1nc2ccccc2c(=O)n1-c1ccc(F)cc1)Nc1ccc(N2CCOCC2)cc1,7,7,5,-10,-16,9
O=C(Nc1ccc(F)cc1)c1ccccc1F,3,-26,-50,-65,6,-19
COCCSc1nnc(NS(=O)(=O)c2ccccc2)s1,-2,12,-1,2,2,12
O=C(c1ccccc1)c1ccc2nc(-c3ccc(NC(=O)c4ccccc4Br)cc3)[nH]c2c1,12,-8,5,.,-11,-7
COc1ccc(S(=O)(=O)N(C)C[C@H]2OCCCC[C@H](C)Oc3ccc(NS(=O)(=O)c4ccc(C)cc4)cc3C(=O)N([C@@H](C)CO)C[C@@H]2C)cc1,.,13,.,3,.,.
O=C(OCn1ncc(Br)c(Br)c1=O)c1ccc(F)cc1,-104*,.,83*,.,93*,102*
CC(=O)O[C@H]1C(=O)[C@@]2(C)[C@H]([C@H](OC(=O)c3ccccc3)[C@]3(O)C[C@H](OC(=O)[C@H](O)[C@@H](NC(=O)c4ccccc4)c4ccccc4)C(C)=C1C3(C)C)[C@]1(OC(C)=O)CO[C@@H]1C[C@@H]2O,31,10,11,65*,22,20
COc1cccc(-c2cc(C(=O)Nc3cccc(O)c3)no2)c1,-38,79*,44,.,-26,66*
CC(C)(C)NC(=O)CN(C(=O)CCC(=O)Nc1nccs1)c1ccc2c(c1)OCCO2,12,8,2,1,-20,12
CNC(=O)C[C@H]1CC[C@@H]2[C@H](COc3ccc(NC(=O)c4cccc(OC)c4)cc3C(=O)N2C)O1,.,16,.,-1,.,.
CCCOc1ccc(/C=C/c2[nH]c(=O)[nH]c(=O)c2[N+](=O)[O-])cc1OCC,6,2,-6,12,-43,10
CNC(=O)c1sc(N2N=C3/C(=C/c4ccccc4)CCCC3C2c2ccccc2)nc1C (stereo not given),-19,21,30,25,-2,58*
CN(C)CC(=O)N[C@@H]1C=C[C@@H](CC(=O)O)O[C@@H]1CO,.,10,.,-6,.,.
CCOC(=O)c1nn(-c2ccccc2)cc1O,10,-21,-30,-2,-2,-27
SMILES,KKLEB tox,LGR2 antag,TROY signal inh,EWS-Fli block,CF NFkB block,TWEAK-Fn14 inh
CC(=O)OCC(=O)[C@@]1(OC(C)=O)[C@@H](C)C[C@H]2[C@@H]3C[C@H](F)C4=CC(=O)C=C[C@]4(C)[C@@]3(F)[C@@H](O)C[C@@]21C,31,4,8,4,77*,4
C=CC(=O)N1C/C(=C/c2ccc(Cl)cc2)C(=O)/C(=C\c2ccc(Cl)cc2)C1,-97*,104*,85*,77*,87*,107*
COc1cc2c(O)c3c(c(-c4ccc5c(c4)OCO5)c2cc1OC)C(=O)OC3,-73*,.,-12,.,76*,-60
Clc1cccc(-c2nc(-c3ccccn3)no2)c1,-25,.,70*,.,-30,97*
O=C(CSc1nnc(-c2c[nH]c3ccccc23)o1)N1CCCCC1,23,-21,-49,-37,-32,-14
Cc1n[nH]c(C)c1S(=O)(=O)Nc1ccc2c(c1)OCCO2,1,.,63*,.,8,82*
CC(Nc1nc(-c2ccc(F)cc2)cs1)c1nc2cc(Cl)c(Cl)cc2n1CCOCCO (stereo not given),-8,1,17,3,14,51*
CCc1nn(C(C)C(=O)N2CC(C)CC(C)C2)c(=O)c2cc3occc3n12 (stereo not given),0,13,13,.,-24,-9
COc1ccc(NC(=O)N(C)C[C@@H]2OCCCC[C@H](C)Oc3ccc(N(C)C)cc3C(=O)N([C@@H](C)CO)C[C@@H]2C)cc1,.,-8,.,-1,.,.
O=C(c1ccc(Cl)cc1)C(CN1CCCC1)c1ccccc1 (stereo not given),-60*,14,-15,65*,69*,58*
Cc1cc(C(=O)CSc2nnnn2C)c(C)n1-c1ccc2c(c1)OCCO2,6,.,52*,.,-3,22
COc1ccc(CN=C(C)c2c(C(F)(F)F)[nH]n(-c3nc4ccccc4s3)c2=O)cc1,-43,.,-34,.,22,58*
CCCC(=O)N1CCCC(c2cc(C(=O)Nc3ccccc3)no2)C1 (stereo not given),-1,82*,83*,14,4,95*
COc1ccc(NC(=O)C2Cc3c(-c4cccc(NC(C)=O)c4)ccnc3O2)cc1 (stereo not given),-17,-24,33,52*,10,11
N#CC1=C(N)Oc2cc3ccccc3cc2C1c1cccs1 (stereo not given),-12,.,2,.,10,-6
COc1ccc(-n2c(=S)[nH]c3cc(C(=O)Nc4ccc(C)c(F)c4)ccc3c2=O)c(OC)c1,2,16,30,11,1,54*
O=C(NCc1ccc(F)cc1)C(c1ccccc1)c1ccccc1,4,7,1,5,-12,54*
Cc1ccc(-c2ccc(=O)n(CC(=O)NCCN3CCCCC3C)n2)cc1 (stereo not given),-6,.,9,.,2,15
COc1ccc(/C=C2/SC(=O)N(CCC(=O)Nc3ccccc3)C2=O)cc1OC,-54*,-4,-9,-11,60*,-14
CN1CCN(Cc2c(O)ccc3occ(C(=O)c4ccccc4)c23)CC1,-16,.,4,.,16,8
c1ccc(CNc2ncnc3c2oc2ccccc23)nc1,12,.,-35,.,12,-46
